Reference: paper PMC8384837, “Expanding the binding specificity for RNA recognition by a PUF domain”

Tests used:
Test in all cases: yeast three-hybrid, YBZ-1, SC-Leu-His + 0.5 mM 3-AT, 4 days
Conditions in all cases: tags: N-Gal4 AD-HA kept; label: inside an RPR1-promoter hybrid RNA with tandem MS2 sites; ssRNA
PUM1 PUF domain R4-AFP = PUM1 PUF domain R4-AFP (Homo sapiens, UniProt Q14671 828-1176, N971A;H972F;Q975P)
Procedure, shortened: (§1)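 A centromeric plasmid in strain YBZ-1 co-expressed Pumilio-1 PUF domain libraries, randomized at the three base-contacting residues of each repeat, with matching RNA elements; the strain carries a LexA–MS2 coat fusion and a HIS3 reporter. After four days on SC-Leu (input) or SC-Leu-His + 0.5 mM 3-AT (selection), the repeat regions were PCR-amplified and Illumina-sequenced. The interaction score is the log change in variant frequency from input to selection, using log2 and a pseudocount of 1 where absent.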

PUM1 PUF domain R4-VNA = PUM1 PUF domain R4-VNA (Homo sapiens, UniProt Q14671 828-1176, N971V;H972N;Q975A)
Procedure, shortened: as §1

PUM1 PUF domain R8-RCK = PUM1 PUF domain R8-RCK (Homo sapiens, UniProt Q14671 828-1176, N1122R;Y1123C;Q1126K)
Procedure, shortened: as §1

PUM1 PUF domain R8-SYR = PUM1 PUF domain R8-SYR (Homo sapiens, UniProt Q14671 828-1176, N1122S;Q1126R)
Procedure, shortened: as §1

PUM1 PUF domain R6-SWE = target: T1, PUM1 PUF domain R6-SWE (Homo sapiens, UniProt Q14671 828-1176, N1043S;Y1044W;Q1047E)
T1 sequence: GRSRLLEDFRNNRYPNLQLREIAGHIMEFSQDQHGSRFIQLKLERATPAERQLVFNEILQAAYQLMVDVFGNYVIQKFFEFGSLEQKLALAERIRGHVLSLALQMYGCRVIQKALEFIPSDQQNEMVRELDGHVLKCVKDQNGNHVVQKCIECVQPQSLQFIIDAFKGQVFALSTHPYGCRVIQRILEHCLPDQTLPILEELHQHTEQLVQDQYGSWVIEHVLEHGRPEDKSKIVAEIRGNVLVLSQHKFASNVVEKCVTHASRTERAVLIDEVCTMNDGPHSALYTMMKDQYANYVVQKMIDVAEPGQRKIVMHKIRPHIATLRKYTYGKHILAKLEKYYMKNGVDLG
Procedure, shortened: as §1

PUM1 PUF domain R3-RVR = PUM1 PUF domain R3-RVR (Homo sapiens, UniProt Q14671 828-1176, C935R;R936V;Q939R)
Procedure, shortened: as §1

PUM1 PUF domain R3-YFE = PUM1 PUF domain R3-YFE (Homo sapiens, UniProt Q14671 828-1176, C935Y;R936F;Q939E)
Procedure, shortened: as §1

PUM1 PUF domain R5-QNG = PUM1 PUF domain R5-QNG (Homo sapiens, UniProt Q14671 828-1176, C1007Q;R1008N;Q1011G)
Procedure, shortened: as §1

PUM1 PUF domain R5-KQT = PUM1 PUF domain R5-KQT (Homo sapiens, UniProt Q14671 828-1176, C1007K;R1008Q;Q1011T)
Procedure, shortened: as §1

PUM1 PUF domain R5-QGR = PUM1 PUF domain R5-QGR (Homo sapiens, UniProt Q14671 828-1176, C1007Q;R1008G;Q1011R)
Procedure, shortened: as §1

PUM1 PUF domain R5-ATR = PUM1 PUF domain R5-ATR (Homo sapiens, UniProt Q14671 828-1176, C1007A;R1008T;Q1011R)
Procedure, shortened: as §1

PUM1 PUF domain R5-DMR = PUM1 PUF domain R5-DMR (Homo sapiens, UniProt Q14671 828-1176, C1007D;R1008M;Q1011R)
Procedure, shortened: as §1

PUM1 PUF domain R5-KYR = PUM1 PUF domain R5-KYR (Homo sapiens, UniProt Q14671 828-1176, C1007K;R1008Y;Q1011R)
Procedure, shortened: as §1

PUM1 PUF domain R7-KGG = PUM1 PUF domain R7-KGG (Homo sapiens, UniProt Q14671 828-1176, S1079K;N1080G;E1083G)
Procedure, shortened: as §1

PUM1 PUF domain R7-LPT = PUM1 PUF domain R7-LPT (Homo sapiens, UniProt Q14671 828-1176, S1079L;N1080P;E1083T)
Procedure, shortened: as §1

PUM1 PUF domain R5-KQT, sequence (Q14671 828-1176 C1007K/R1008Q/Q1011T): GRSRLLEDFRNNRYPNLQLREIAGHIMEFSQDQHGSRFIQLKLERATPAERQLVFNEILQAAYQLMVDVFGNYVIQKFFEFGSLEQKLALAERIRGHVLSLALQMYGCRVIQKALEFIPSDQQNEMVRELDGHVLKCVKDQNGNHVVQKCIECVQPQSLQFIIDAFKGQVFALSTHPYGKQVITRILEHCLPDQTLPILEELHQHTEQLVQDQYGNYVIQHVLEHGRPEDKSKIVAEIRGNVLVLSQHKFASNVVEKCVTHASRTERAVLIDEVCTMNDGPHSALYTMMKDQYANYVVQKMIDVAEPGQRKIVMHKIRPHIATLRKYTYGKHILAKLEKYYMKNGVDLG
PUM1 PUF domain R4-AFP, sequence (Q14671 828-1176 N971A/H972F/Q975P): as the sequence (Q14671 828-1176 C1007K/R1008Q/Q1011T) above, with N144A, H145F, Q148P, K180C, Q181R, T184Q counted along it

## GGCUAGAACUAGUGGAUCCCCCGGCGCCCGGCGGCUCGAGCCCGGGUAAGUGUAUAUAGUCUGCAUGCCGCCGGGCGCCAUGCCUGCAGGUCGACUCUAGAAAACAUG
PUM1 PUF domain R4-AFP
  binding signal: 5 log2 enrichment (interaction score)
PUM1 PUF domain R4-VNA
  binding signal: 3.11 log2 enrichment (interaction score)

## GGCUAGAACUAGUGGAUCCCCCGGCGCCCGGCGGCUCGAGCCCGGGUAAGCGUAAAUAGUCUGCAUGCCGCCGGGCGCCAUGCCUGCAGGUCGACUCUAGAAAACAUG
PUM1 PUF domain R8-RCK
  binding signal: 2.23 log2 enrichment (interaction score)
PUM1 PUF domain R8-SYR
  binding signal: 4.37 log2 enrichment (interaction score)

## GGCUAGAACUAGUGGAUCCCCCGGCGCCCGGCGGCUCGAGCCCGGGUAAGUGUACAUAGUCUGCAUGCCGCCGGGCGCCAUGCCUGCAGGUCGACUCUAGAAAACAUG
PUM1 PUF domain R4-AFP
  binding signal: 6.13 log2 enrichment (interaction score)
PUM1 PUF domain R4-VNA
  binding signal: 1.65 log2 enrichment (interaction score)

## GGCUAGAACUAGUGGAUCCCCCGGCGCCCGGCGGCUCGAGCCCGGGUAAGUGAAAAUAGUCUGCAUGCCGCCGGGCGCCAUGCCUGCAGGUCGACUCUAGAAAACAUG
PUM1 PUF domain R6-SWE
  binding signal: 4.09 log2 enrichment (interaction score)

## GGCUAGAACUAGUGGAUCCCCCGGCGCCCGGCGGCUCGAGCCCGGGUAAGUGUAAGUAGUCUGCAUGCCGCCGGGCGCCAUGCCUGCAGGUCGACUCUAGAAAACAUG
PUM1 PUF domain R3-RVR
  binding signal: 1.73 log2 enrichment (interaction score)
PUM1 PUF domain R3-YFE
  binding signal: 5.72 log2 enrichment (interaction score)

## GGCUAGAACUAGUGGAUCCCCCGGCGCCCGGCGGCUCGAGCCCGGGUAAGUGUUAAUAGUCUGCAUGCCGCCGGGCGCCAUGCCUGCAGGUCGACUCUAGAAAACAUG
PUM1 PUF domain R5-QNG
  binding signal: 2.88 log2 enrichment (interaction score)
PUM1 PUF domain R5-KQT
  binding signal: 2.84 log2 enrichment (interaction score)

## GGCUAGAACUAGUGGAUCCCCCGGCGCCCGGCGGCUCGAGCCCGGGUAAGUGUCAAUAGUCUGCAUGCCGCCGGGCGCCAUGCCUGCAGGUCGACUCUAGAAAACAUG
PUM1 PUF domain R5-KQT
  binding signal: 4.51 log2 enrichment (interaction score)
PUM1 PUF domain R5-QGR
  binding signal: 3.22 log2 enrichment (interaction score)
PUM1 PUF domain R5-ATR
  binding signal: 3.13 log2 enrichment (interaction score)
PUM1 PUF domain R5-DMR
  binding signal: 3.01 log2 enrichment (interaction score)
PUM1 PUF domain R5-KYR
  binding signal: 2.48 log2 enrichment (interaction score)

## GGCUAGAACUAGUGGAUCCCCCGGCGCCCGGCGGCUCGAGCCCGGGUAAGUUUAAAUAGUCUGCAUGCCGCCGGGCGCCAUGCCUGCAGGUCGACUCUAGAAAACAUG
PUM1 PUF domain R7-KGG
  binding signal: 2.69 log2 enrichment (interaction score)
PUM1 PUF domain R7-LPT
  binding signal: 3.22 log2 enrichment (interaction score)
